Bioassay records: PubChem BioAssay, National Center for Advancing Translational Sciences (NCATS)
ELG1 repair inh: qHTS screen for small molecules that inhibit ELG1-dependent DNA repair in human embryonic kidney (HEK293T) cells expressing luciferase-tagged ELG1 | HEK293T ELG1-luciferase reporter, luminescence, 16 h; DNA damage induced by 5-fluorouridine | Potency, µM (series often up to 46.1 µM), hits mostly inhibitors | 2.3% of 330,000 active | AID 504467, 2011; also: nearly all actives have a fitted effect of over 55% in size
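Overnight (16 hr) co-exposure of 2,000 cells/well to 5-fluorouridine and compound at 37 °C preceded detection. Luciferase was quantified via ONE-Glo luminescence; loss of signal denotes inhibition.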
IL1B secr inh: qHTS for Inhibitors of Inflammasome Signaling: IL-1-beta AlphaLISA Primary Screen | THP-1 LPS/ATP IL-1B secretion, AlphaLISA, 16 h; active compounds read low | activity change, % at 57.5 µM | 4.7% of 360,000 active; in the data active = activity change below about -50%; inconclusive = mostly about -30% to -49%
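Secreted IL-1B measured by AlphaLISA bead assay after 16 h compound exposure of THP-1 cells; compounds (final up to 57.5 uM) added 1 h before LPS (250 ng/mL) and ATP (1.25 mM) stimulation; lower signal means less secretion.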
TDP1 cell CPT: qHTS for Inhibitors of human tyrosyl-DNA phosphodiesterase 1 (TDP1): qHTS in cells in presence of CPT; AID 686979, 2013; 12% of 420,000 active; chicken DT40 Tdp1-/-;hTDP1 cells + 20 nM CPT, ATP luminescence, 48 h; Potency, µM (titrated, usually from 46.2 µM), usual class: inhibitors; also: nearly all actives have a fitted effect of over 55% in size
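Cell growth measured by CellTiter-Glo luminescence after a minimum 48 h, 37 C compound exposure with 20 nM CPT in Tdp1-knockout DT40 cells stably expressing hTDP1, seeded 400/well; qHTS titration format.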
HT1080-NT tox: qHTS for induction of synthetic lethality in tumor cells producing 2HG: qHTS for the HT-1080-NT fibrosarcoma cell line; Potency, µM (titrated, usually from 46.1 µM), usual class: cytotoxic; HT-1080-NT fibrosarcoma viability, CellTiter-Glo ATP luminescence, 48 h; 1.6% of 360,000 active; AID 686970, 2013;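 also: NT is the 2HG producing partner of a matched IDH1 knockdown line; nearly all actives have a fitted effect of over 55% in size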
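Fibrosarcoma NT cells, 750 per well in 5% FBS RPMI, were exposed to compound for 48 hours. Viability: CellTiter-Glo luminescence.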
HT1080 IDH1KD tx: qHTS for induction of synthetic lethality in tumor cells producing 2HG: qHTS for the HT-1080-IDH1KD cell line | HT-1080 IDH1 knockdown viability, ATP luminescence, 48 h | Potency, µM (titrated, usually from 46.1 µM), most hits filed as cytotoxic | 2% of 360,000 active | AID 686971, 2013
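Cytotoxicity counter-line: IDH1KD HT-1080, 48 h, CellTiter-Glo. Curves classed by r2, magnitude and activity.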
TDP1 cell noCPT: qHTS for Inhibitors of human tyrosyl-DNA phosphodiesterase 1 (TDP1): qHTS in cells in absence of CPT; DT40 Tdp1-/- hTDP1 cells, no CPT, ATP luminescence, 48 h; AID 686978, 2013; Potency, µM (titrated, usually from 46.2 µM), usual class: inhibitors; 15% of 420,000 active; also: nearly all actives have a fitted effect of over 55% in size
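Stably hTDP1-transfected Tdp1-null chicken DT40 cells were treated with library compounds minus camptothecin and grown for at least 48 hr at 37 °C, after which cellular ATP was quantified by luminescence.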
Numbers stand for hits; – = inactive; ? = inconclusive; · = no result shown; [ ] = remark or other dose. Rows were chosen to be rich in hits. Some 19% of all compounds tested hit in one or more screens of this group. Unless noted, calls follow the shape of the dose curve; as a rule, active = well fitted curve in the direction sought with a large enough effect; inconclusive = small, poorly fitted or top-dose-only effect, or another doubt; inactive = no such curve, though single readings can be large; an effect the other way counts as inactive or inconclusive.

SMILES	ELG1 repair inh	IL1B secr inh	TDP1 cell CPT	HT1080-NT tox	HT1080 IDH1KD tx	TDP1 cell noCPT
COc1ccccc1C(NC(=O)C1CCN(CCOc2ccc3ccccc3c2)CC1)c1ccccn1 (stereo unspecified)	·	?	14.6µM	18.4µM	18.4µM	14.6µM
COc1ccc(NCc2cccn2-c2nnc(N3CCCCC3)s2)cc1OC	·	·	?	·	·	16µM
CC(NC(=S)N1CCN(c2ccccc2)CC1)c1ccccc1 (stereo unspecified)	–	–	–	–	–	–
CN1C(=O)C(C)(C)c2cc(S(=O)(=O)N3CCN(c4ccccc4F)CC3)ccc21	–	–	?	–	–	23µM
CCc1nn(CC(=O)N2CCC(C)CC2)c(=O)c2cc3occc3n12	·	·	–	·	·	–
COc1cc(C2Nc3ccc4ncccc4c3C3=C2C(=O)CCC3)ccc1O (stereo unspecified)	?	–	5.8µM	?	5.8µM	3.66µM
C/C(=C/CCC(C)(O)C1CC[C@@]2(C)[C@@H]3CC=C4[C@@H](CC[C@H](O[C@H]5O[C@@H](CO)[C@H](O)[C@@H](O)[C@@H]5O)C4(C)C)[C@]3(C)C(=O)C[C@]12C)CO[C@@H]1O[C@H](CO)[C@@H](O)[C@H](O)[C@H]1O (stereo partly specified)	–	–	–	–	–	–
S=C(NCCc1ccccc1)NC1CC2CCC(C1)N2Cc1ccccc1 (stereo unspecified)	–	-60	?	–	–	?
CCCCCC(O)(c1ccccc1)C(CN1CCOCC1)c1ccccc1 (stereo unspecified)	?	–	?	–	–	?
O=C(C[n+]1cccc(O)c1)NCc1ccc(Cl)cc1	–	–	–	–	–	–
Cc1cccc(N(Cc2cc3ccccc3[nH]c2=O)S(=O)(=O)c2ccccc2)c1	?	–	?	–	–	?
CCc1nc2ccc(C(=O)NCCCN(C)C)cn2c1N(CC)CCOC	·	–	–	–	–	–
Oc1ccc(C[C@H]2CNC(=S)N2CC2CCCN2C[C@H](Cc2ccccc2)N2C[C@H](Cc3ccc(O)cc3)N(CC3CCCCC3)C2=S)cc1 (stereo partly specified)	·	?	?	?	25.9µM	20.6µM
COc1cc(/C=C/C(=O)OCC(=O)NC(C)c2ccccc2)cc(OC)c1OC (stereo unspecified)	–	?	–	–	–	–
COc1ccc(Cn2c(SCC(=O)N3CCN(c4ccc(F)cc4)CC3)nc3ccccc32)cc1	·	·	21µM	·	·	21µM
O=C(C1CCCN(S(=O)(=O)c2ccc(Br)cc2)C1)N1CCN(Cc2ccccc2)CC1 (stereo unspecified)	?	-52	16µM	–	–	?
CCC1=Nc2cc(C(=O)NC3CCC(C)CC3)ccc2Sc2ccc(C)cc21 (stereo unspecified)	·	·	1.3µM	·	·	0.65µM
O=C(NCCc1ccccc1)C1CCN(C(=O)c2sccc2-n2cccc2)CC1	–	–	–	–	–	?
COc1cc2c(cc1OC)C(COc1ccc3c(C)cc(=O)oc3c1)N(C(=O)c1ccccc1F)CC2 (stereo unspecified)	·	·	?	·	·	21µM
CN(Cc1ccc(OC(F)F)cc1)C(=O)c1cccc(S(=O)(=O)N2CCN(Cc3ccccc3)CC2)c1	·	-60	9.2µM	–	–	8.2µM
C=C(C)c1ccc(C(C)(C)NC(=O)N(Cc2ccccc2)Cc2ccco2)cc1	–	–	18.4µM	–	?	16.4µM
CC(C)CNC(=O)c1cn(C2CCN(Cc3nc4ccccc4s3)CC2)nn1	·	·	–	·	·	–
Cc1ccc(CNCc2cccn2-c2nnc(N3CCCC3)s2)cc1	·	·	?	·	·	16µM
CC(=O)n1c2c(c3ccccc31)OC(N)=C(C#N)C2c1cccc(Cl)c1Cl (stereo unspecified)	–	–	14.6µM	?	?	7.31µM
CC1=C(C(=O)N2CCCCCC2)CC(CC(=O)NCCN2CCOCC2)C(=O)N1Cc1ccc(C(C)(C)C)cc1 (stereo unspecified)	·	–	–	–	–	?
SMILES	ELG1 repair inh	IL1B secr inh	TDP1 cell CPT	HT1080-NT tox	HT1080 IDH1KD tx	TDP1 cell noCPT
CCC(C)(C)c1ccc(OC(=O)c2cccnc2Cl)cc1	–	–	?	–	–	?
CCOc1ccc(S(=O)(=O)N2CCCCC2)cc1NC(=O)CN1C(=O)NC(C)(c2ccc(C)cc2)C1=O (stereo unspecified)	?	–	23µM	–	–	16µM
CCN(CC)C(=O)c1sc2c(c1C)c(=O)n(-c1ccc(OC)cc1OC)c(=O)n2CC(=O)Nc1ccccc1	·	·	–	·	·	–
COc1ccccc1Nc1nc(-c2ccccc2Cl)c2cc(Br)ccc2n1	·	·	3.7µM	·	·	2.3µM
CCSc1ncc(/C=N/Nc2ccc([N+](=O)[O-])cc2)n1C	?	–	?	13µM	13µM	–
CCOC(=O)Cn1c(CN2CCN(C(c3ccccc3)c3ccccc3)CC2)nc2c1c(=O)n(C)c(=O)n2C	?	–	?	–	–	23µM
CN(C)CCN=Cc1c(O)n(Cc2ccc3c(c2)OCO3)c(=O)c2ccccc12	–	-53	–	–	–	–
O=C1NC(=S)NC1=Cc1ccc(O)cc1	·	–	–	–	–	–
COc1ccc(-c2nc3ccccc3c(=O)n2N)cc1	–	–	–	–	–	–
C/C=C/c1ccc(OCCN2CCc3ccccc3C2)c(OC)c1	–	–	?	–	?	?
O=C(NNC(=O)c1cc(-c2ccncc2)nc2ccccc12)Nc1ccc(F)cc1	–	–	?	–	–	?
CCC(=O)N1CCc2cc(S(=O)(=O)CCC(=O)NCc3ccccc3Cl)ccc21	·	·	?	·	·	–
COc1ccc(C2=NS(=O)(=O)N(C)C(C(=O)Nc3ccc(OC)c(OC)c3)=C2)cc1	?	–	?	–	–	16µM
CCOc1ccc2nc(NC(=O)Nc3ccccc3)sc2c1	?	–	?	–	–	?
O=C(CSc1ncc2c(n1)-c1cc(Cl)ccc1N(Cc1ccccc1F)S2(=O)=O)Nc1cccc(C(F)(F)F)c1	·	·	18µM	·	·	?
COc1ccc(CN2CCOc3ccc(CN4CCN(CCO)CC4)cc3C2)c2ccccc12	·	·	–[9.04 µM]	·	·	?
COc1cc(-c2nnc(-c3cccnc3)o2)cc(OC)c1OC	?	–	?	–	–	–
CC(=O)c1ccc(NC(=O)CN2C(=O)NC3(CCc4ccccc43)C2=O)cc1 (stereo unspecified)	–	–	–	–	–	–
Cc1cccc2sc(N(CCCN(C)C)C(=O)c3ccc(S(=O)(=O)N4CCc5ccccc5C4)cc3)nc12	?	?	4.11µM	?	?	6.51µM
COc1ccc2nc(NC(=O)c3ccccc3C(=O)O)sc2c1	–	–	–	–	–	–
CC1Cc2ccccc2N1C(=O)CSc1nc2c(c(=O)n(C)c(=O)n2C)n1Cc1ccccc1 (stereo unspecified)	?	–	23µM	–	–	21µM
